Results taken from the supplement of paper PMC6897291.

Tested on: U-2932
Assay: growth inhibition by drug alone (1 - RLU/untreated control) (fraction); higher = stronger inhibition
Conditions: 177Lu-lilotomab satetraxetan 0 ug/ml
Procedure: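 U-2932 ABC-DLBCL cells were pretreated or not for 18 h with 1 ug/ml 177Lu-lilotomab satetraxetan (600 MBq/mg), washed and seeded (3000 cells/well) on 384-well plates pre-printed with the Selleck Cambridge Cancer Compound library. Viability was read by RealTime-Glo luminescence on days 3-6 after seeding. Effect = 1 - RLU/mean RLU of the 48 untreated no-drug control wells per plate; Bliss score = (M-E)/(1-Fa), with E the expected Bliss-additive effect.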

SMILES | growth inhibition by drug alone (10 nM, time (day): 3) | growth inhibition by drug alone (10 nM, time (day): 4) | growth inhibition by drug alone (10 nM, time (day): 5) | growth inhibition by drug alone (10 nM, time (day): 6) | growth inhibition by drug alone (1000 nM, time (day): 3) | growth inhibition by drug alone (1000 nM, time (day): 4) | growth inhibition by drug alone (1000 nM, time (day): 5) | growth inhibition by drug alone (1000 nM, time (day): 6)
CC(O)(CS(=O)(=O)c1ccc(F)cc1)C(=O)Nc1ccc(C#N)c(C(F)(F)F)c1 (stereo not given) [Bicalutamide (Casodex)] | 0.0907 | 0.0654 | -0.0744 | -0.0699 | -0.0505 | -0.00664 | -0.0598 | -0.262
O=C(Oc1ccc([N+](=O)[O-])cc1)N1CCC(C(O)(c2ccc3c(c2)OCO3)c2ccc3c(c2)OCO3)CC1 | 0.0143 | 0.0129 | -0.0257 | -0.105 | -0.0233 | 0.0131 | -0.0194 | -0.0568
Cc1ccccc1-n1c(Cn2cnc3c(N)ncnc32)nc2cccc(C)c2c1=O | 0.0494 | 0.000763 | 0.0122 | 0.0686 | 0.047 | 0.0488 | 0.0186 | 0.102
N[C@@H](Cc1ccc(N(CCCl)CCCl)cc1)C(=O)O [Melphalan] | 0.0288 | 0.0447 | -0.0175 | -0.0774 | -0.0212 | 0.00786 | -0.0265 | -0.169
N.N.[Cl][Pt][Cl] [Cisplatin] | 0.0383 | 0.00908 | -0.0126 | 0.00453 | -0.0314 | -0.0428 | -0.0416 | 0.0312
